This is a sample that favours compounds with a hit; in the whole collection about 1.2% have one here.
CASP6 VEID inh: inhibitors of human caspase-6 | P55212 | purified caspase-6, Z-VEID-R110 cleavage fluorescence | inhibition, % at 12.5 µM | 0.53% of 350,000 active | AID 686996;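 active = mean inhibition across replicates at least about 35%, with every replicate also reaching that limit, limit read from the data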;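 note: 0% = median of neutral control wells and 100% = no fluorescence left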
Target sequence (P55212 24-179 limits assumed): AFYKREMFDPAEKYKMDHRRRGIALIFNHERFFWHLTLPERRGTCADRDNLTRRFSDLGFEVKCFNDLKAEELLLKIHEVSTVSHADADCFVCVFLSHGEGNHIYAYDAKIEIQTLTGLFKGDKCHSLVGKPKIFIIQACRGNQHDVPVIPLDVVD
Target sequence (P55212 194-293 limits assumed): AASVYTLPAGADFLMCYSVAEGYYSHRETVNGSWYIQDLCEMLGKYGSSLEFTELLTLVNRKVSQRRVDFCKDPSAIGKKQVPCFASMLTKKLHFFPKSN
RAD52 anneal inh: RAD52 (human) annealing inhibition. recombinant RAD52 DNA annealing, FRET fluorescence. 0.46% of 360,000 active. inhibition, % at 18.7 µM. P43351. AID 651710;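 active = every replicate showing at least 50% inhibition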
RAD54 branch: blocks human RAD54 Holliday junction branch migration; 0.14% of 360,000 active; Q92698; inhibition, % at 10.4 µM; AID 602329; FAM/BHQ fluorescence;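 active = mean normalized replicate activity at least 40 and at least half of replicates scoring 40 or more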;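 note: 0% = median of neutral control wells and 100% = median of positive control wells; inhibitors cause a drop in the FAM fluorescence signal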
NSD2 inh: inhibitors of human histone methyltransferase NSD2; NSD2 peptide methylation, AlphaScreen, 120 min; AID 743445; O96028; inhibition, % at 12.5 µM; 0.54% of 310,000 active; in the data active = inhibition above about 50%
N-glyco inh: blocks N-linked glycosylation in D54 reporter cells | D54 ERlucT glycosylation luciferase reporter, 24 h; percent of 100 nM tunicamycin response | reporter increase, % at 12.5 µM | 0.23% of 360,000 active | AID 588692;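 active = mean luciferase reporter signal, scaled so untreated is 0 and the glycosylation-blocking control 100, at or above a set limit in every replicate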;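 note: luciferase carries N-glycosylation sites so blocking glycosylation raises the light; 0% = median of neutral control wells and 100% = median of 100 nM tunicamycin wells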
Active calls of the source: *; ? = inconclusive; · = no result shown; ! = not active in a repeat.

SMILES | CASP6 VEID inh | RAD52 anneal inh | RAD54 branch | NSD2 inh | N-glyco inh
COc1cccc(C(=O)OCC(=O)Nc2sc3c(c2C(N)=O)CCC3)c1O | 41* | -24 | 5 | 1 | 3
O=C(O)C[C@@H]1C[C@H]2c3cc(NC(=O)C4CCC4)ccc3O[C@H]2[C@@H](CO)O1 | 1 | 0 | · | · | ·
CCN1CCN(Cc2ccc(NC(=O)c3ccc(C)c(NC(=O)c4ccno4)c3)cc2C(F)(F)F)CC1 | -6 | 8 | -9 | · | -10
COc1ccc2oc(C(=O)N3CCN(C(=O)c4ccco4)CC3)c(C)c2c1 | 0 | -18 | -1 | 1 | -2
OC[C@@H]1[C@@H](c2ccc(C#Cc3ccccc3F)cc2)[C@H]2CN(CC3CCOCC3)CCCCN12 | -10 | 53* | -5 | · | ·
CC(N)C(=O)NC(C(=O)NC(C)C(=O)Nc1cccc2ccccc12)C(C)C (stereo not given) | 45* | -6 | 9 | · | 2
C[C@H](CO)N1C[C@H](C)[C@@H](CN(C)C)OCCCC[C@H](C)Oc2ccc(NC(=O)Nc3ccc(C(F)(F)F)cc3)cc2C1=O | -2 | 44 | 2 | · | ·
COc1ccc2c(C)cc(SCC(=O)Nc3nsc(-c4ccc(C)cc4)n3)nc2c1 | 49* | 0 | 11 | · | -1
C[C@H](CO)N1C[C@H](C)[C@@H](CN(C)Cc2ccc3c(c2)OCO3)Oc2ccc(NS(=O)(=O)c3cccs3)cc2CC1=O | 5 | 12 | 0 | · | ·
CN1C(=O)c2cc(NC(=O)c3cccc(F)c3)ccc2OC[C@@H]2O[C@@H](CC(=O)NCc3ccccc3)CC[C@H]21 | · | · | 1 | · | ·
O=C(CSc1ncnc2nc[nH]c12)c1ccc([N+](=O)[O-])cc1 | 0 | 3 | · | 0 | 45*
COc1cc(N)c2ncccc2c1OC | 9 | 5 | -6 | 14 | 3
O=C(OCc1cnc(Cl)s1)c1ccccc1Cl | · | · | -6 | 0 | 0
COc1ccc(/C=N/Nc2cc(C)nc3ccccc23)cc1 | -6 | 91* | 97* | -6 | -7
O=C(C=Cc1ccccc1O)c1ccccc1O | 3 | 4 | 1 | 5 | 33*
COCC(=O)N1CC2(C1)CN(Cc1ccccc1Cl)[C@@H](CO)c1c2c2ccc(OC)cc2n1C | 3 | -21 | · | · | ·
Cc1cc(/C=N/NC(=O)C(O)(c2ccccc2)c2ccccc2)c(C)n1-c1cccc(C(=O)O)c1 | 43* | -90 | -4 | · | 0
NC(=O)N=Nc1c2[nH]c3ccccc3nc-2c2ccccc12 | 1 | -11 | ? | -1 | 94*
COc1ccc(C#Cc2ccc([C@H]3[C@@H](CO)N4CCCCN(C(=O)Nc5cccc(F)c5)C[C@H]34)cc2)cc1 | · | · | 51* | · | ·
O=C(C[C@@H]1CC[C@@H](NC(=O)Nc2ccccc2F)[C@H](CO)O1)NCc1ccc(-c2ccccc2)cc1 | -5 | -3 | · | · | ·
O=C(NN=C1C2CC3CC(C2)CC1C3)c1ccncc1 | · | · | -4 | -4 | 1
NS(=O)(=O)c1ccc(N=Nc2ccc(O)c3ncccc23)cc1 | 51* | -4 | · | 5 | 1
COc1cccc(-c2ccc3c(c2)[C@@H]2[C@@H](CCN2C(=O)c2ccccc2F)[C@H](CO)N3C)c1 | -1 | 26 | 7 | · | ·
Cc1occc1C(=O)NCc1ccco1 | 41* | -6 | · | 11 | 0
C[C@H](CO)N1C[C@H](C)[C@@H](CN(C)Cc2ccc(Cl)c(Cl)c2)Oc2ccc(NS(=O)(=O)c3ccccc3)cc2CC1=O | -1 | 64* | -6 | · | ·
Oc1cc(Nc2ccccc2)cc2cccnc12 | 16 | -17 | -12 | · | 38*
CC(CCc1ccccc1)NC(=O)c1ccc(NC(=O)c2ccccc2)cc1 (stereo not given) | -1 | -6 | 0 | 2 | 26*
COC(=O)C[C@@H]1CC[C@H]2[C@@H](COc3ccc(NC(=O)Nc4cc(C)cc(C)c4)cc3C(=O)N2C)O1 | -8 | -1 | 6 | · | ·
OCC1OC(n2ccc3c(SCc4ccccc4)ncnc32)C(O)C1O (stereo not given) | -2 | -20 | 7 | -2 | 32*

Screening results as filed in PubChem BioAssay.
